The values that follow come from PubChem BioAssay (Tox21).

Inconclusive results are not listed. Values without a mark were called inactive. Active and inactive are the calls of the source. The call rests on the fitted dose curve.
On the % scale 0 is the no-effect control and ±100 the full control effect.

A short description of this assay: qHTS assay to identify small molecule agonists or antagonists of the thyroid stimulating hormone receptor (TSHR) signaling pathway - wild type cell line counter screen (AID 1259384). The following applies: HEK293 wild type, cAMP HTRF counter-screen, stronger effect = higher value; series mostly up to 92.4 µM. The text has this: U.S. Tox21 Program National Center for Advancing Translational Sciences [NCATS] NIH Chemical Genomics Center [NCGC] U.S. Environmental Protection Agency [EPA] National Institutes of Environmental Health Sciences [NIEHS] National Toxicology Program [NTP] U.S. Food and Drug Administration [FDA] Tox21 Assay Overview: TSHR is the receptor for thyrotropin (thyroid stimulating hormone or TSH), a member of the glycoprotein hormone family. TSH is released by the anterior pituitary gland and is the main regulator of thyroid gland growth and development. Upon binding circulating thyrotropin, a G-protein signal cascade activates adenylyl cyclase and […] cAMP concentration is increased. cAMP is a key second messenger involved extensively in cellular signal transduction pathways associated with the majority of G-protein coupled receptors (GPCRs). The activation of these GPCRs by neurotransmitters, lipids, nucleotides, peptides and hormones results in the activation or the inhibition of plasma membrane-bound adenylate cyclase through heterotrimeric G-proteins. A cell-based TSHR-Hek293 assay can be used to identify TSHR agonists. To eliminate the false positive compounds identified from screening a cell-based TSHR-Hek293 cell line, cAMP assay in a wild type Hek293 cells was used as a counter screening.
Tox21 Assay Protocol Summary: Hek293 cells (wild type) were dispensed at 800 cells/4 uL/well in 1536-well white plates using a Multidrop dispenser. After the assay plates were incubated at a 37 C/5% CO2 incubator for 18 hrs, 23 nL of compounds dissolved in DMSO, positive controls or DMSO only was transferred to the assay plate by a pin tool, followed by 1 ul medium containing Ro20-1724. After 30 min of incubation at room temperature, 2.5 ul/well of cAMP-d2 and 2.5 ul/well of anti-cAMP-cryptate were added respectively into the assay plates using a Flying Reagent Dispenser. The plates were incubated at room temperature for 1 hr. The fluorescence intensity in the plates was measured using an Envision plate reader. Each test compound was measured at 15 concentrations and in triplicates.
Consider `CCNC(=O)C1CC(C)CCC1C(C)C` (stereo not given), for which the compound was called inactive.
For `COc1nccnc1NS(=O)(=O)c1ccc(N)cc1`, the outcome was inactive.
Regarding `CCOCCOC(=O)/C=C/c1ccc(OC)cc1`, the compound was classed as inactive.
With `CC(C)c1ccc2cc(C(C)C)ccc2c1`, the compound was called inactive.
Regarding `O=C1c2ccccc2C(=O)c2cc(S(=O)(=O)O)ccc21`, the result was inactive.
`CCCCCCOc1ccccc1C(N)=O`: the outcome was inactive.
As for `CC(COC(C)(C)C)OCCCO` (stereo not given), the compound was classed as inactive.
On the same count and under the same terms, the value for `O=C(OCC(COC(=O)c1cccnc1)(COC(=O)c1cccnc1)COC(=O)c1cccnc1)c1cccnc1` was “inactive”; that for `CCOC(=O)c1ccc(OC(=O)CCCCCN=C(N)N)cc1` was “inactive”.
Same read-out and setting: the value for `C=C(C)C(=O)OCCN(CC)CC` was “inactive”.
Still for that read-out and setting: the value for `COCCOC(=O)C1=C(C)NC(C)=C(C(=O)OC(C)C)C1c1cccc([N+](=O)[O-])c1` (stereo not given) was “inactive”; that for `CC(=O)Nc1ccc(S(=O)(=O)Nc2ccc([N+](=O)[O-])cc2)cc1` was “inactive”; that for `C=COCCOCCOCCOC=C` was “inactive”.
For `CN1CCN(CC(=O)N2c3ccccc3C(=O)Nc3cccnc32)CC1`, the cAMP activity change is -2.81% [at 8.39 µM].
`CC(C)N(c1ccccc1)C(C)C`: the call was inactive.
Turning to `Cc1c(I)c(=O)n(-c2ccccc2)n1C`, the compound was classed as inactive.
As to `COC(=O)[C@@H]1[C@H]2C[C@H]3c4[nH]c5ccccc5c4CCN3C[C@@H]2CC[C@@H]1O`, the result was inactive.
Same read-out and setting: the same measure for `CCCCCCCCC1CCC(=O)O1` (stereo not given): “inactive”.
On to `COc1cc(C(=S)N2CCOCC2)cc(OC)c1OC`, for which the compound was called inactive.
As to `CCCCOCCOC(=O)COc1nc(Cl)c(Cl)cc1Cl`, the outcome was inactive.
On the same count and under the same terms, the value for `O=C(O)c1ccc(Cl)cc1Cl` was “inactive”; that for `CCCCC(CC)COCCO` (stereo not given) was “inactive”.
Regarding `COc1ccc2c(c1OC)C(=O)O[C@@H]2[C@H]1c2c(cc3c(c2OC)OCO3)CCN1C`, the compound was called inactive.
In the case of `Cc1ccc(C=O)cc1C`, the compound was called inactive.
With `NC(CO)C(=O)NNCc1ccc(O)c(O)c1O` (stereo not given), the call was inactive.
Consider `CCCCCCCCCCl`, for which the outcome was inactive.
Still for that read-out and setting: the value for `COc1cc2c(cc1OC)[C@@H]1CC(=O)[C@@H](CC(C)C)CN1CC2` was “inactive”; that for `O=C(OCC(O)CO)c1ccccc1Nc1ccnc2c(C(F)(F)F)cccc12` (stereo not given) was “inactive”.
With `CCCCCOC(=O)CCC`, the outcome was inactive.
For `Cc1ccccc1OCC(O)CO` (stereo not given), the compound was classed as inactive.
As to `CN(C)c1ccc(C=O)cc1`, the outcome was inactive.
Take `O=C(NCCc1c[nH]c2ccccc12)c1cccnc1`: the outcome was inactive.
On the same count and under the same terms, the same measure for `Cc1ccccc1C(=O)Nc1ccc(C(=O)N2CCCC(N(C)C)c3ccccc32)cc1` (stereo not given): “inactive”; for `COCCOCCOCCOCCOCCO`: “inactive”; for `O=C(Nc1ccc(Cl)c(Cl)c1)C1CC1`: “inactive”.
Turning to `Cc1[nH]cnc1-c1ccc(Cl)cc1`, the outcome was inactive.
On to `OCCN(CCO)c1cccc(Cl)c1`, for which the compound was classed as inactive.
For the compound `CN(C)CCOCCO`, the result was inactive.
As for `CN(C)C(=O)CNC(=O)Cc1ccccc1`, the result was inactive.
Consider `CCOC(=O)CC(=O)c1ccccc1`, for which the outcome was inactive.
